The campaign covered roughly 330,000 compounds. About 1,400 (0.42%) were called active. The sample holds actives, similar compounds and a random draw of the others, so the mix is not that of the screen. Unmarked numbers belong to inactive results.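 The calls were made as follows: active = plate passing quality check with inhibition over a set limit, or well fluorescence over plate mean plus 4 SD; inactive = the rest.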

In PubChem BioAssay AID485275 (NMMLSC, 2010) one finds inhibition data, which are given here for 27 molecules.

The experiment can be described thus: inhibitors of Candida efflux pumps in yeast, primary screen, S. cerevisiae, Nile Red, multiplex (AID 485275).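 Also: Nile Red retained in pooled yeast measured as flow cytometry median fluorescence; 0% = buffer negative control and 100% = Enniatin B positive control; higher means more Nile Red kept so more efflux inhibition.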 The note with it: S. cerevisiae Candida pump triplex, at 10 µM, stronger effect = higher value.
As to `Cc1noc(C)c1S(=O)(=O)N(C)C[C@H]1Oc2c(NC(=O)Nc3ccc4c(c3)OCO4)cccc2C(=O)N([C@H](C)CO)C[C@@H]1C`, the inhibition (commonly the relative decrease from the control value, in per cent) was 0.73%. Regarding `CN(CCNC(=O)c1cc2c(-c3ccccc3F)nn(C)c2s1)C1CCCCC1`, the inhibition was 0%. For the molecule `CCn1c(=O)c(=O)n(CC)c2cc(S(=O)(=O)N3CCc4ccccc43)ccc21`, the inhibition was -0.1%. With `O=C(NCCCCc1ccccc1)C1CC(c2ccc([N+](=O)[O-])cc2)=NO1` (configuration not stated), the inhibition was 0.02%.

Turning to `COc1ccc(OC)c(-n2nnnc2SCC(=O)Nc2cc(C)ccc2OC)c1`, the inhibition is -0.01%. Consider `O=C(CCC(=O)N1CCCC1)Nc1ccc([N+](=O)[O-])cc1`, for which the inhibition was 0.32%.

Turning to `Cc1ccc(-n2c(SCC(=O)Nc3ncc(Cl)cc3Cl)nc3ccccc32)cc1`, the inhibition is 0.75%. Consider `CC(C)Cn1c(N)c(C(=O)COC(=O)C2CCCN2C(=O)c2cccs2)c(=O)n(C)c1=O` (configuration not stated), for which the inhibition was 0.07%. Consider `Cc1cccc(CCNC(=O)Cn2ncc3c([nH]c4ccc(C)cc43)c2=O)c1`, for which the inhibition was 0.33%. With `CCN(CC(=O)Nc1c(F)cccc1F)C(=O)c1cnc(C)cn1`, the inhibition was -0.12%. On to `COc1ccc(S(=O)(=O)N2CCCCCC2)cc1C(=O)N(C)Cc1cccc(OC)c1OC`, for which the inhibition was 0.1%.

Regarding `Cc1ccc(C(=O)NCC(c2cccs2)N(C)C)cc1S(=O)(=O)N1CCOCC1` (configuration not stated), the inhibition was 0.37%. The figure for `CCCCCCCCCCCCCCCC(=O)OC/C=C(C)/C=C/C=C(C)/C=C/C1=C(C)CCCC1(C)C` is 1.61% (active); for `CCOC(=O)N1CCN(C(=O)C2CCN(S(C)(=O)=O)CC2)CC1` it is -0.13%. Consider `O=C1CC(NNc2ccccc2)C(=O)N1c1cccc(Cl)c1` (configuration not stated), for which the inhibition is 0.07%.

As to `O=C(CN(c1cccc(Cl)c1)S(=O)(=O)c1ccccc1)NN=C1CCCC1`, the inhibition is 0.07%.

Turning to `Cc1ccc(C)c(-n2nnnc2SCC(=O)c2c(N)n(C)c(=O)n(C)c2=O)c1`, the inhibition was -0.07%.

As for `Cc1ccc(C(=O)NC(=S)Nc2ccc(N3CCOCC3)cc2)cc1`, the inhibition is 0%.

As to `O=C(CCNC(=O)c1ccc([N+](=O)[O-])cc1)Nc1ccccc1N1CCOCC1`, the inhibition is 0.19%. The figure for `Cc1nn(C)cc1C(=O)Nc1ccccc1Br` is 6.48% (active); for `COCC(C)NC(=O)c1ccc(-n2nc(C(F)(F)F)cc2-c2cccs2)cc1` (configuration not stated) it is -0.07%; for `CC1CCc2c(sc(NC(=O)c3ccc(Cn4cc(Br)cn4)o3)c2C(N)=O)C1` (configuration not stated) it is 0.29% (active). Turning to `CSCCC(NC(=O)COc1ccccc1)C(=O)OCC(=O)c1cc2ccccc2o1` (configuration not stated), the inhibition was -0.18%. Consider `O=C(Cc1ccccc1)NCC1OCCc2ccccc21` (configuration not stated), for which the inhibition is 0.87% (active).

For the molecule `CN1CCN(S(=O)(=O)c2ccc(NC(=S)NC(=O)C3CC3)cc2)CC1`, the inhibition was 10.2% (active).

`O=S(=O)(c1ccc2c(c1)OCCO2)N1CCc2ccccc21`: the inhibition was 0.34%.

`Brc1cnc2ccccc2c1N1CCCCC1`: the inhibition was 0.04%.
